# Measurements published in PubChem BioAssay AID1490 (National Center for Advancing Translational Sciences (NCATS), 2009).
# Values joined by “and” are separate entries in the source; they are usually repeats but may differ in a detail not shown here. Equal entries are not always repeated. In all, about 310,000 compounds went through this assay and about 11,000 (3.5%) were called active. Roughly 4% stayed inconclusive and do not appear here. The sample as a whole holds a higher share of actives than the screen did. Unmarked numbers belong to inactive results. Calls follow the shape of the dose curve; as a rule, active = well fitted inhibition curve with a large enough effect; inconclusive = small, poorly fitted or top-dose-only effect, or another doubt; inactive = no such curve, though single readings can be large or run the other way.
# Target: 4'-phosphopantetheinyl transferase ffp (Bacillus subtilis) (UniProt Q9F4F7)
# Experiment: qHTS Assay for Inhibitors of Bacillus subtilis Sfp phosphopantetheinyl transferase (PPTase);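 also: the enzyme is Sfp with the accession as filed and its product quenches rhodamine fluorescence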;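 as to largest response in the series, negative = inhibition: 0% = enzyme reaction without inhibitor and -100% = no enzyme wells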
# Details: Biochemical Sfp PPTase activity
# Procedure, shortened: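 Fluorescence-quenching assay with 15 nM Sfp, 5 uM rhodamine-CoA and 12.5 uM BHQ-2-labelled ybbR peptide in pH 7.6 Hepes/MgCl2 buffer. Enzyme was pre-incubated with compound for 15 min at room temperature. Rate was taken from the 30-min fluorescence change (525/598 nm).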
# Potency is read from the fitted curve at half-maximal effect.
Compound,"largest response in the series, negative = inhibition",Potency
N#C/C(=C\c1ccc(O)c(O)c1)C(=O)NCc1ccccc1,-22.3% and -19.4%,–
CCn1c(SCC(=O)Nc2ccc3c(c2)OCCO3)nnc1C(C)C,18.9%,–
O=C(Nc1ccc(O)cc1)c1ccccc1O,-1.36%,–
COc1ccc(C2(C#N)CCC(C(=O)O)CC2)cc1OC1CCCC1 (stereo not drawn),3.3%,–
COc1ccccc1C(=O)N1CC2(C)CC1CC(C)(C)C2 (stereo not drawn),23.6%,–
O=c1cc(CO)oc(C(Nc2cccc(C(F)(F)F)c2)c2ccccn2)c1O (stereo not drawn),–,7.94 µM (active)
Cc1cc(C(=O)N/N=C/c2ccc(O)c([N+](=O)[O-])c2)c(C)n1-c1ccc(F)cc1,-9.8%,–
C=CCn1cnc2scc(-c3ccccc3)c2c1=O,10.8%,–
CC1(C(=O)NNC(=S)NCC2CCCO2)CC1(Cl)Cl (stereo not drawn),17.2%,–
COC(=O)[C@]1(S(=O)(=O)c2ccccc2)C[C@@H]2ON=C(c3ccc(OC)cc3)[C@@H]2C1,-3.07%,–
CCc1ccc(OCC(=O)NCC(c2ccc(Cl)cc2)N2CCCCC2)cc1 (stereo not drawn),-3.22%,–
CC1CCN(CCCn2c(SCC(=O)NC3CCCC3)nc3ccccc3c2=O)CC1,6.04%,–
CC(=O)CCC(=O)c1ccc2ccccc2c1,7.52%,–
Cc1nc(N2CCOCC2)sc1C(=O)NN,–,56.2 µM (active)
COc1ccc(CCCOC(Cn2ccnc2)c2ccc(OC)cc2)cc1 (stereo not drawn),10.3% and -14.1%,–
Cc1nn(C)c(Oc2ccccc2)c1[N+](=O)[O-],4.16%,–
CCN(CC)CCN1C(=O)C(=O)/C(=C(/O)c2ccccc2)C1c1ccccc1F (stereo not drawn),4.16%,–
CCCCOP(=O)(c1ccc(N(C)C)cc1)C(O)c1cc(OC)ccc1OC (stereo not drawn),4.86%,–
O=C(c1ccccc1F)N1CCN(S(=O)(=O)c2ccc(Br)cc2)CC1,9.87%,–
Cc1ccccc1Cn1c(=O)[nH]c2ccccc21,-2.4%,–
COc1cc(C2CC(=O)N3CN(Cc4ccccc4)CSC3=C2C#N)ccc1OCc1ccccc1 (stereo not drawn),–,3.55 µM (active)
Cc1ccccc1C(=O)Nc1ccc(N2CCCCCC2)cc1,-8.31%,–
Nc1ccc(Nc2ccccc2)cc1,–,56.2 µM (active)
FC(F)(F)c1nnc2c3ccccc3c(Cl)nn12,10.4%,–

Compound,"largest response in the series, negative = inhibition",Potency
O=C(NNc1ccccn1)c1ccc(Cl)nc1,–,56.2 µM (active)
CCc1ccccc1NC(=O)CSc1nnc([C@@H](NC(=O)OC(C)(C)C)C(C)CC)o1 (stereo partly drawn),6.3%,–
CCOC(=O)CCc1c(C)c(C#N)c2[nH]c3ccccc3n2c1=O,-12.3%,–
CCCCN(C)CCCNC(=O)c1cc(-c2cccs2)nc2ccccc12,-6.84%,–
Cc1nnnn1/C(=C\c1ccccc1)C(=O)OCC(=O)N1CC2(C)CC1CC(C)(C)C2 (stereo not drawn),–,50.1 µM (active)
O=C(CN(Cc1ccc(Br)cc1)S(=O)(=O)c1ccccc1)NCc1ccncc1,-4.2%,–
O=C(NCc1ccc(Cl)cc1)C1CCN(S(=O)(=O)c2cccs2)CC1,2.39%,–
COc1ccc(NC(=O)Cn2ncn3c(cc4ccccc43)c2=O)c(OC)c1OC,14.8%,–
CCN(CC)S(=O)(=O)c1ccc(C(=O)N2CCN(C3=NS(=O)(=O)c4ccccc43)CC2)cc1,14.9%,–
CC(C)Cn1c(=O)c2ccccc2n2c(CCC(=O)NCc3ccccn3)nnc12,15.4%,–
CC(C)(C)OC(=O)NCCCC1=CC2=CC(=O)C(C)(OC(=O)c3ccco3)C(=O)C2=CO1 (stereo not drawn),-0.751%,–
CCOC(=O)c1c(S(=O)(=O)Nc2cccc(Cl)c2)c(C)n(C)c1C,17.3%,–
COc1ccc2c(c1)CC[C@@H]1[C@@H]2CC[C@]2(C)C(=O)CC[C@@H]12,–,50.1 µM (active)
O=c1cc(-c2ccc(O)cc2)oc2c([C@@H]3O[C@H](CO)[C@@H](O)[C@H](O)[C@H]3O)c(O)cc(O)c12,-2.52%,–
Nc1nnnn1CC(=O)N/N=C/c1ccc(-c2cccc(Cl)c2)o1,–,25.1 µM (active)
COc1ccc(N(CC(=O)NCC2CCCO2)C(=O)CCC(=O)Nc2nccs2)c(OC)c1 (stereo not drawn),26.6%,–
O=C(N/N=C/c1ccc([N+](=O)[O-])o1)c1cccc(S(=O)(=O)N2CCOCC2)c1,-9.66%,–
Cc1nc2nc(C)c(NS(=O)(=O)c3ccc(C(C)(C)C)cc3)c(=O)n2[nH]1,14.4%,–
NC(=O)c1oc2ccccc2c1NC(=O)Cc1ccccc1,0.75%,–
Nc1c(Cl)cc(-c2csc(N3CCCC3c3nc4cc(Cl)c(Cl)cc4n3CCOCCO)n2)cc1Cl (stereo not drawn),-23.5%,–
COc1ccc(N(C(=O)c2snc(C(N)=O)c2N)C(C(=O)NC2CCCC2)c2ccc(C)o2)c(OC)c1 (stereo not drawn),-2.29%,–
COc1ccc(N2CCN(C(=O)CSc3nc4cc(OC)c(OC)cc4cc3C#N)CC2)cc1,–,63.1 µM (active)
O=C(Cc1ccc(Cl)cc1)NC(=S)Nc1ccccc1O,12.4%,–
Cc1ccc(CNC(=O)C2(C(F)(F)F)C/C(=C\Cc3ccccc3)CCCO2)o1 (stereo not drawn),–,35.5 µM (active) and 50.1 µM (active)

Compound,"largest response in the series, negative = inhibition",Potency
O=C(CN1CCN(c2ccc(F)cc2)CC1)Nc1ccccc1,-1.74%,–
COC(=O)c1ccc(OCC(=O)NC(C)(C)C)cc1,-10.7%,–
CCOC(=O)c1sc2nc(CSc3ccccc3)[nH]c(=O)c2c1C,1.58%,–
CCn1cc(S(=O)(=O)c2cccc(C)c2)c(=O)c2cc(F)c(N3CCN(C)CC3)cc21,4.71%,–
COc1ccc(C(=O)c2c(C)c(CCC#N)n3ccccc23)c(OC)c1,0.761%,–
C=CCn1c(=S)[nH]c2nc3c(cc2c1=O)COC(C)(C)C3,-7.89%,–
COCCn1c(N)c(NCc2ccccc2)c(=O)[nH]c1=O,-5.84%,–
CC(C(=O)NC1CCS(=O)(=O)C1)N1C(=O)/C(=C/c2ccc(Cl)cc2)SC1=S (stereo not drawn),-16.1%,–
Cc1ccccc1CN1C[C@@H]2C[C@@H](c3cn(C)nc3-c3ccccc3)N3CCC[C@@]23C1=O,–,3.16 µM (active)
Cc1cccc(CSc2nc3c(c(=O)n2C)SCC3)c1,–,50.1 µM (active)
Cc1ccc(N/C=C/C(=O)c2ccccc2)cc1C,-6.7%,–
CCOc1ccccc1/C=N/NC(=O)CNC(=O)COc1ccccc1,13.5%,–
C=CCn1c(CSc2nc3ccccc3s2)nnc1SCC(=O)NCc1ccco1,–,15.8 µM (active)
Cc1ccc(Nc2ccccc2N)cc1,-23.1%,–
CC1(C)OC2CO[C@]3(COS(N)(=O)=O)OC(C)(C)OC3C2O1 (stereo partly drawn),20.4%,–
Cc1coc2c1c(C)cc1oc(=O)c(CC(=O)NCC(=O)N[C@H](C(=O)O)C(C)C)c(C)c12,1.89%,–
CCCS(=O)(=O)Nc1ccc(-c2cn3c(n2)SCC3)cc1,-22.5%,–
COc1ccc(N2CCN(C(=O)CSc3ncnc4c3cnn4-c3ccc(OC)cc3)CC2)cc1,-1.71%,–
CC(C)(C)NCCCOc1ccc(Cl)cc1C(C)(C)C,–,50.1 µM (active)
COc1ccc(S(=O)(=O)NCCc2cc3ccc(C)c(C)c3[nH]c2=O)cc1,8.17%,–
Cc1cccc(OCC(=O)Nc2ccc(NC(=O)c3ccco3)c(C)c2)c1,16.8%,–
Cc1cc(NCc2cccnc2)no1,1.54%,–
COc1cc(C(=O)NC(=S)NCc2ccco2)cc(OC)c1OC,–,44.7 µM (active)
COc1ccc(CNC(=O)c2cc(C(=O)C3CC3)c[nH]2)cc1,19.2%,–

Compound,"largest response in the series, negative = inhibition",Potency
Cc1ccc(S(=O)(=O)N(Cc2ccccc2)c2ccccn2)cc1[N+](=O)[O-],11.4%,–
CCOC(=O)C1(C)NC(c2ccco2)C2C(=O)N(c3ccccc3)C(=O)C21 (stereo not drawn),27.2%,–
O=C(CCC1CCCC1)N=C1SC2CS(=O)(=O)CC2N1Cc1ccccc1 (stereo not drawn),11.9%,–
Cc1cccc(NC(=O)c2sc3nc4c(c(-c5ccco5)c3c2N)CCC4)c1,-15.6%,–
Cc1cc(C)c2nc(N(CCN(C)C)C(=O)/C=C/c3cccs3)sc2c1,–,89.1 µM (active)
COc1cc(CN2CCCN(C)CC2)c([N+](=O)[O-])cc1OC,5.29%,–
COc1ccccc1NC(=O)CSc1nnc(-c2ccoc2C)n1CCc1ccccc1,-0.913%,–
NS(=O)(=O)c1ccc(CCNS(=O)(=O)c2cccc3cccnc23)cc1,2.24%,–
O=C(CSCC(=O)Nc1cccc([N+](=O)[O-])c1)Nc1ccccc1,7.95%,–
O=C(N/C(=C\c1ccc(O)cc1)C(=O)N1CCCCC1)c1ccccc1,11.6%,–
CCOC(=O)C(Sc1ncc(C#N)c(N)n1)C(C)C (stereo not drawn),–,56.2 µM (active)
COc1ccccc1CN1CCN(C(c2ccccc2)c2ccccc2)CC1,-9.22%,–
Cc1cccc(N2CCN(C(=O)c3cccc(N4C(=O)C5C6C=CC(C6)C5C4=O)c3)CC2)c1C (stereo not drawn),14.6%,–
COc1ccc(Cc2nc(-c3ccccn3)no2)cc1OC,–,79.4 µM (active)
COc1ccccc1NC(=O)[C@H](COCc1ccccc1)NC(=O)OC(C)(C)C,14.9%,–
CCOC(=O)C1CCN(C(=O)C2CCCN(S(=O)(=O)c3ccc(OC)c(Cl)c3)C2)CC1 (stereo not drawn),3.96%,–
CCCCOC(=O)CNc1nnc(SCC(=O)OCC)[nH]c1=O,–,20 µM (active)
C/C=C\C=C\C(=O)N1CC2(CC(c3cccc(NC(=O)/C(C)=C\C)c3)=NO2)C[C@H]1C(N)=O (stereo partly drawn),–,15.8 µM (active)
COC(=O)c1ccc(CNC(=O)c2ccc3oc(C(C)C)nc3c2)cc1,14.1%,–
Cc1ccc(OCC(=O)Nc2ccc(NC(=O)c3cccs3)cc2)c(C)c1,29.1%,–
Cc1ccc(Cc2c(C)nc3nc(SCC(=O)NCCN4CCOCC4)nn3c2C)cc1,-2.31%,–
